Assay results taken from the supplement of paper PMC10849652.
Of roughly 7,900 targets only a part is listed; those with a hit were picked by preference. About 0.6% of all pairs of compound and target were hits. Unmarked numbers belong to inactive results.

Experiments:
Test in all cases: log2 fold change, soluble protein after heating vs DMSO (PISA); higher = thermal stabilisation; K562 cells, 10 uM, 30 min; active = over 0.2 and 3.5 SD of the protein, either way, in both replicates (recomputed)
saracatinib = compound: CN1CCN(CCOc2cc(OC3CCOCC3)c3c(Nc4c(Cl)ccc5c4OCO5)ncnc3c2)CC1 [saracatinib]
How it was run: (§1)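 Aliquots of K562 cells (2×10^6 cells/mL) treated with 10 μM compound for 30 min were heated for 3 min over 48°C-58°C. After pooling and extraction in PBS with 0.5% NP-40 at 4°C, soluble protein from a 21,000xg, 90 min spin was quantified by TMTpro 16plex LC-MS/MS with channel sums equalised. Thermal stability is expressed against control samples, from duplicates, as a log2 fold change.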

sotrastaurin = compound: CN1CCN(c2nc(C3=C(c4c[nH]c5ccccc45)C(=O)NC3=O)c3ccccc3n2)CC1 [sotrastaurin]
How it was run: as §1

alvocidib = compound: CN1CC[C@H](c2c(O)cc(O)c3c(=O)cc(-c4ccccc4Cl)oc23)[C@H](O)C1 [alvocidib]
How it was run: as §1

Tubastatin A = compound: CN1CCc2c(c3ccccc3n2Cc2ccc(C(=O)NO)cc2)C1 [Tubastatin A]
How it was run: as §1

[1] = compound: CNC(=O)C1=CC=CC=C1NC2=NC(=NC=C2Cl)NC3=C(C=C(C=C3)N4CCOCC4)OC
How it was run: as §1

defactinib = compound: CNC(=O)c1ccc(Nc2ncc(C(F)(F)F)c(NCc3nccnc3N(C)S(C)(=O)=O)n2)cc1 [defactinib]
How it was run: as §1

rucaparib = compound: CNCc1ccc(-c2[nH]c3cc(F)cc4c3c2CCNC4=O)cc1 [rucaparib]
How it was run: as §1

[2] = compound: CNc1nc(-c2ccc3c(N)n[nH]c3c2)cc(N2C[C@@H](C(=O)NC3CCCCC3)CC[C@H]2C)n1
How it was run: as §1

encorafenib = compound: COC(=O)N[C@@H](C)CNc1nccc(-c2cn(C(C)C)nc2-c2cc(Cl)cc(NS(C)(=O)=O)c2F)n1 [encorafenib]
How it was run: as §1

[3] = compound: COC(=O)[C@H](CCSC)NC(=O)C1=C(C=C(C=C1)NC[C@H](CS)N)C2=CC=CC=C2
How it was run: as §1

[4] = compound: COC1=CC=C(C=C1)CN2C=CC3=C2C=C(C=C3)C(=O)NO
How it was run: as §1

filanesib = compound: CON(C)C(=O)N1N=C(c2cc(F)ccc2F)S[C@@]1(CCCN)c1ccccc1 [filanesib]
How it was run: as §1

zotarolimus = compound: CO[C@H]1C[C@@H]2CC[C@@H](C)[C@@](O)(O2)C(=O)C(=O)N2CCCC[C@H]2C(=O)O[C@H]([C@H](C)C[C@@H]2CC[C@H](n3cnnn3)[C@H](OC)C2)CC(=O)[C@H](C)/C=C(\C)[C@@H](O)[C@@H](OC)C(=O)[C@H](C)C[C@H](C)/C=C/C=C/C=C/1C [zotarolimus]
How it was run: as §1

idasanutlin = compound: COc1cc(C(=O)O)ccc1NC(=O)[C@@H]1N[C@@H](CC(C)(C)C)[C@](C#N)(c2ccc(Cl)cc2F)[C@H]1c1cccc(Cl)c1F [idasanutlin]
How it was run: as §1

alisertib = compound: COc1cc(Nc2ncc3c(n2)-c2ccc(Cl)cc2C(c2c(F)cccc2OC)=NC3)ccc1C(=O)O [alisertib]
How it was run: as §1

[5] = compound: COc1cc2nc(-c3cc(F)ccc3O)nc(N[C@@H]3CNC[C@H]3C(C)(C)O)c2cc1OC
How it was run: as §1

gefitinib = compound: COc1cc2ncnc(Nc3ccc(F)c(Cl)c3)c2cc1OCCCN1CCOCC1 [gefitinib]
How it was run: as §1

[6] = compound: COc1cccc2cc(-c3nc([C@H]4CC[C@H](C(=O)O)CC4)n4ncnc(N)c34)[nH]c12
How it was run: as §1

lapatinib = compound: CS(=O)(=O)CCNCc1ccc(-c2ccc3ncnc(Nc4ccc(OCc5cccc(F)c5)c(Cl)c4)c3c2)o1 [lapatinib]
How it was run: as §1

pictilisib = compound: CS(=O)(=O)N1CCN(Cc2cc3nc(-c4cccc5[nH]ncc45)nc(N4CCOCC4)c3s2)CC1 [pictilisib]
How it was run: as §1

Chain of UniProt P25685 (P25685 whole entry, looked up): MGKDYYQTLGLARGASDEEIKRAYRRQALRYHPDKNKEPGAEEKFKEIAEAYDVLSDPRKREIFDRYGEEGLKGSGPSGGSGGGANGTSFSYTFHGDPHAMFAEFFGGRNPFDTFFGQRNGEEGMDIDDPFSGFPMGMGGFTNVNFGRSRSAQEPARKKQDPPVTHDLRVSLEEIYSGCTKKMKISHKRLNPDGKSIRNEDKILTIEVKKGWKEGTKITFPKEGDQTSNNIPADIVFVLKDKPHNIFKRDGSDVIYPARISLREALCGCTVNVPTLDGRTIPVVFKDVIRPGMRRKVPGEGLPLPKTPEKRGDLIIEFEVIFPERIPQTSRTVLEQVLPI
Chain of UniProt Q9UBQ6 (Q9UBQ6 whole entry, looked up): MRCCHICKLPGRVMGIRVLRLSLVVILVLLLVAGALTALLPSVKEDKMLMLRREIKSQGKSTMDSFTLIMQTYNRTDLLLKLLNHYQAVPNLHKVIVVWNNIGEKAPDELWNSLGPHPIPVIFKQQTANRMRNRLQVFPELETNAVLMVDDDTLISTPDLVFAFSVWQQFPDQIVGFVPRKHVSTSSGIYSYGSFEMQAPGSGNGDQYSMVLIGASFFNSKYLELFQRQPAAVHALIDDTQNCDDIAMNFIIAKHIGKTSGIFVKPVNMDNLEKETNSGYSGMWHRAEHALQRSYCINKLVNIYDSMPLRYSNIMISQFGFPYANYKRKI
Chain of UniProt Q15075 (Q15075 whole entry, looked up): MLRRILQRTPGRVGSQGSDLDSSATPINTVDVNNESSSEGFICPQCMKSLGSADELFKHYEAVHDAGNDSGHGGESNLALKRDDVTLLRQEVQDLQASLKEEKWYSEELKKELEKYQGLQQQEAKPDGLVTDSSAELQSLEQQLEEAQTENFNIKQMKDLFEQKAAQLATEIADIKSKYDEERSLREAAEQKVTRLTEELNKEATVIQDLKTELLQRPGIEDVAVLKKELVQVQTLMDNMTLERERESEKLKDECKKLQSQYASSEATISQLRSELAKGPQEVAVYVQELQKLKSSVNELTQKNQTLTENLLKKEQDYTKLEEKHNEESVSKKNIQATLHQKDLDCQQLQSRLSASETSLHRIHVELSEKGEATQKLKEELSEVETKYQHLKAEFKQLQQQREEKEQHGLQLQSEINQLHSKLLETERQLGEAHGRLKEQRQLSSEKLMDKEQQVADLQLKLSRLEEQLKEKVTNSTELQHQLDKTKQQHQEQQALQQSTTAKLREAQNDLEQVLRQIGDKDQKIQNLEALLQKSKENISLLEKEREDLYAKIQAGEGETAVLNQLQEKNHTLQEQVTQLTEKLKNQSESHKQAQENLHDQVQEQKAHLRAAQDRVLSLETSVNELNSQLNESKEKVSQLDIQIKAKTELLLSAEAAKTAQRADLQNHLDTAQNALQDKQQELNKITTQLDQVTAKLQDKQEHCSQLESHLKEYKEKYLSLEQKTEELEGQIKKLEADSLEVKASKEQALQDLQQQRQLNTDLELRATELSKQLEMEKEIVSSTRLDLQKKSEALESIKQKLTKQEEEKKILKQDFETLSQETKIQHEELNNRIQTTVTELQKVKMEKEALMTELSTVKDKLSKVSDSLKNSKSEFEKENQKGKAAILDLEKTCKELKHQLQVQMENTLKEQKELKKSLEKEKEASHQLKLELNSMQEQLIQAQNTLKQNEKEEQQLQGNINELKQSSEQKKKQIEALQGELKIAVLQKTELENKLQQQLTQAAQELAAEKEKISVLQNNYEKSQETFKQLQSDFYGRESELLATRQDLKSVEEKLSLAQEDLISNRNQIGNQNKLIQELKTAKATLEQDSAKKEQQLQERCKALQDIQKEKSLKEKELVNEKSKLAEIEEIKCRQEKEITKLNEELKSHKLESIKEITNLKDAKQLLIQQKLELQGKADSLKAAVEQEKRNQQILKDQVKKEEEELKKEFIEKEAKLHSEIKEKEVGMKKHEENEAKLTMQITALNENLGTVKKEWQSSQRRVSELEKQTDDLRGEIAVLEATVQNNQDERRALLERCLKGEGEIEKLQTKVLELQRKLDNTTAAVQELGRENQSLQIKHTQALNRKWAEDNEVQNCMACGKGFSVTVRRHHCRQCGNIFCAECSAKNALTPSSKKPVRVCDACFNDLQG
Chain of UniProt Q99615 (Q99615 whole entry, looked up): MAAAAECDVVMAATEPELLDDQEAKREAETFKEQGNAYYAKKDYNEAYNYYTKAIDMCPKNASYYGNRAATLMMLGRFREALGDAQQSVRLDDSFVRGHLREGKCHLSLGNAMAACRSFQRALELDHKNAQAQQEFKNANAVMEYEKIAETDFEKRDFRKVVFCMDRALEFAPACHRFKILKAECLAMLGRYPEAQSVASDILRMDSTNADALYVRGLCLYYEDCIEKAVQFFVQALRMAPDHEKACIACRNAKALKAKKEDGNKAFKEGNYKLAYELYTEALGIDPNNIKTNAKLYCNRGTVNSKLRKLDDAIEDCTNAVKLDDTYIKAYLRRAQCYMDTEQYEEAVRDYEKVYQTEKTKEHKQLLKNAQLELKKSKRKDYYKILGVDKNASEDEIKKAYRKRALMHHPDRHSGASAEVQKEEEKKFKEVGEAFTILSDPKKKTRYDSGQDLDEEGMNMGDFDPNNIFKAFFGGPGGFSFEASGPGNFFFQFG
Chain of UniProt P09668 (P09668 whole entry, looked up): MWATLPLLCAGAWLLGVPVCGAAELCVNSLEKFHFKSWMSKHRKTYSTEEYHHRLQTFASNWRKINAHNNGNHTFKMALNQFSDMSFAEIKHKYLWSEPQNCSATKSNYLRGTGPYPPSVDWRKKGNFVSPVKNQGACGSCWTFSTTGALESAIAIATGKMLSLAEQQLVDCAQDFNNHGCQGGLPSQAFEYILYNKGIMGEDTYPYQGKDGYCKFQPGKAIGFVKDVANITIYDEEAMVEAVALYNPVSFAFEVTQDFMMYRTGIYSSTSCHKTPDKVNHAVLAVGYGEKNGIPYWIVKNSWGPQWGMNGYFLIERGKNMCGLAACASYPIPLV
Chain of UniProt Q13948 (Q13948 whole entry, looked up): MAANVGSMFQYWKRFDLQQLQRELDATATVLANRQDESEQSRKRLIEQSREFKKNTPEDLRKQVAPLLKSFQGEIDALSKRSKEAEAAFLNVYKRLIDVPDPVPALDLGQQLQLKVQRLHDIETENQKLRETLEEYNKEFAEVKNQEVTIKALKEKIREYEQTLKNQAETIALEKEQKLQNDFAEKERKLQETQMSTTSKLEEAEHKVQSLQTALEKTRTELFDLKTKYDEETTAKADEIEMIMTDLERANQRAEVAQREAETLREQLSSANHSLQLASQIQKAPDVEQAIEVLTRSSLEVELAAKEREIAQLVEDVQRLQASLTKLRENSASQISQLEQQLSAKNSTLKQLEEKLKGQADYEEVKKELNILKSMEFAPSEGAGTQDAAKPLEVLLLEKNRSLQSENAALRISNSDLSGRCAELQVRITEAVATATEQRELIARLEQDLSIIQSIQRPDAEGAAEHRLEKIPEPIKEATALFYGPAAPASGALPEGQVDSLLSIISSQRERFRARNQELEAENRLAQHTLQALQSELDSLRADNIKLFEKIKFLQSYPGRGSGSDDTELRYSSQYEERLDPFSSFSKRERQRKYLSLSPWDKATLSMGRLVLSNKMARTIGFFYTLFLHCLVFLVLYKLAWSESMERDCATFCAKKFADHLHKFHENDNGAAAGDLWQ
Chain of UniProt Q9H2P9 (Q9H2P9 whole entry, looked up): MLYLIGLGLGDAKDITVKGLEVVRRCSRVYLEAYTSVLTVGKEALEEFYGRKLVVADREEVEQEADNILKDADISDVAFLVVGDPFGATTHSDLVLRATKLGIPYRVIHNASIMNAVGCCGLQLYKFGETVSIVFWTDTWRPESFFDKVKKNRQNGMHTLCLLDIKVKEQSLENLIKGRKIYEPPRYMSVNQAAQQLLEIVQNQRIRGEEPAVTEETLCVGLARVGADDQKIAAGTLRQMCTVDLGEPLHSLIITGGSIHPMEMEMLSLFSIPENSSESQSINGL
Chain of UniProt Q6IAN0 (Q6IAN0 whole entry, looked up): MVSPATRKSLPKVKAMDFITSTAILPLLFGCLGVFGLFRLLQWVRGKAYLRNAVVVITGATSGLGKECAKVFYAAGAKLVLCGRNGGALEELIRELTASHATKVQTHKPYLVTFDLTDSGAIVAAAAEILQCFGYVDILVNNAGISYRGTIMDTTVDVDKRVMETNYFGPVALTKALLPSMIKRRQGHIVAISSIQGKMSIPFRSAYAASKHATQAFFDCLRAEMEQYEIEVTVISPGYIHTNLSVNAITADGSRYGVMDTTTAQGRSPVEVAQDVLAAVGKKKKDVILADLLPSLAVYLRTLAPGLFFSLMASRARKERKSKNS
Chain of UniProt P11182 (P11182 whole entry, looked up): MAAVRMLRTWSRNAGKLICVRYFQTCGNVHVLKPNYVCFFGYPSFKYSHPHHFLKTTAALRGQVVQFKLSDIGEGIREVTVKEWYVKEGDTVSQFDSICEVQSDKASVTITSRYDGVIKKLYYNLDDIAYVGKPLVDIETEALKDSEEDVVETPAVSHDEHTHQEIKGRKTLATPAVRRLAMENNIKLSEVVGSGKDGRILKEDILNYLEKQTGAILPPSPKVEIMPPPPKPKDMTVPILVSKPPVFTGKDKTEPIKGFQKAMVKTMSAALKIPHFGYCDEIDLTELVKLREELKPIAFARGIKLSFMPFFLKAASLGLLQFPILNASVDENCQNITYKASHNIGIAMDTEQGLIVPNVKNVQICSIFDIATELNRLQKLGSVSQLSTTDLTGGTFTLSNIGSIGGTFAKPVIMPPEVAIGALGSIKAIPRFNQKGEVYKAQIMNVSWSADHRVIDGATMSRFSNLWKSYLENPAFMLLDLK
Chain of UniProt Q8N5C7 (Q8N5C7 whole entry, looked up): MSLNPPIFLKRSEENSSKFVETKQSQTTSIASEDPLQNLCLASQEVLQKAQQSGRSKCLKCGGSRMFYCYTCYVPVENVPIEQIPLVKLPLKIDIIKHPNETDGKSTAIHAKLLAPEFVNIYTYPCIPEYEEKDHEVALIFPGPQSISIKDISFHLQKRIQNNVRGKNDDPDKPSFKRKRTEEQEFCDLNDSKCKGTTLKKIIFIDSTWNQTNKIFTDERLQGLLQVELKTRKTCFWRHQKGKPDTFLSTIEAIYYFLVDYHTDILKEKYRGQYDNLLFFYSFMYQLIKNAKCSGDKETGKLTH

Row | Target | log2 fold change (saracatinib) | log2 fold change (sotrastaurin) | log2 fold change (alvocidib) | log2 fold change (Tubastatin A) | log2 fold change [1] | log2 fold change (defactinib) | log2 fold change (rucaparib) | log2 fold change [2] | log2 fold change (encorafenib) | log2 fold change [3] | log2 fold change [4] | log2 fold change (filanesib) | log2 fold change (zotarolimus) | log2 fold change (idasanutlin) | log2 fold change (alisertib) | log2 fold change [5] | log2 fold change (gefitinib) | log2 fold change [6] | log2 fold change (lapatinib) | log2 fold change (pictilisib)
1 | DUS2 (UniProt Q9NX74) | 0.112 | -0.098 | -0.041 | 0.041 | -0.048 | -0.093 | 0.042 | -0.113 | 0.09 | -0.02 | -0.02 | -0.014 | -0.041 | -0.004 | -0.075 | 0.059 | 0.04 | -0.11 | 0.043 | -0.128
2 | EXTL2 (UniProt Q9UBQ6) | 0.157 | 0.036 | -0.122 | -0.136 | -0.072 | -0.145 | 0.001 | 0.052 | -0.08 | 0.13 | 0.051 | -0.023 | -0.147 | -0.121 | -0.144 | -0.094 | 0.075 | 0.123 | 0.05 | -0.111
3 | DTWD1 (UniProt Q8N5C7) | 0.007 | -0.02 | -0.122 | -0.014 | 0.007 | -0.03 | 0.011 | 0.152 | 0.051 | -0.143 | -0.227 | -0.081 | 0.031 | -0.115 | -0.057 | 0.078 | 0.069 | 0.031 | 0.044 | 0.124
4 | EEA1 (UniProt Q15075) | 0.07 | 0.013 | 0.013 | -0.014 | -0.014 | -0.033 | -0.035 | -0.026 | -0.047 | 0.007 | 0.041 | -0.012 | -0.028 | 0.017 | -0.031 | 0.002 | 0.007 | 0.036 | 0.021 | 0
5 | DNAJB1 (UniProt P25685) | -0.003 | -0.03 | -0.094 | -0.001 | -0.011 | -0.05 | -0.025 | -0.033 | -0.009 | -0.017 | 0.07 | -0.013 | 0.007 | -0.032 | -0.063 | 0.046 | 0.06 | 0.003 | -0.032 | 0.005
6 | CTSH (UniProt P09668) | 0.101 | 0.044 | 0.038 | 0.017 | -0.002 | 0.018 | -0.121 | -0.03 | 0.018 | 0.02 | 0.066 | -0.072 | -0.046 | 0.029 | -0.06 | 0.021 | 0.025 | 0.084 | 0.018 | 0.019
7 | CUX1 isoform 2 (UniProt Q13948) | -0.065 | -0.012 | -0.07 | 0.006 | 0.03 | -0.049 | 0.061 | 0.048 | 0.056 | -0.062 | -0.095 | 0.077 | -0.007 | -0.043 | 0.012 | -0.062 | -0.029 | 0.074 | 0.009 | 0.018
8 | DHRS7B (UniProt Q6IAN0) | -0.003 | 0.148 | -0.18 | -0.019 | 0.051 | -0.067 | 0.029 | 0.071 | -0.008 | -0.016 | 0.012 | 0.03 | -0.058 | -0.03 | 0.012 | 0.335 (active) | 0.056 | -0.025 | 0.109 | -0.143
9 | DTWD2 (UniProt Q8NBA8) | -0.032 | -0.228 | 0.059 | -0.029 | 0.111 | -0.022 | 0.05 | 0.04 | 0.002 | -0.032 | -0.229 | 0.307 | -0.036 | -0.073 | 0.069 | -0.18 | -0.159 | 0.002 | 0.151 | -0.042
10 | F5 (UniProt P12259) | -0.003 | 0.139 | 0.134 | -0.076 | 0.133 | 0.081 | -0.079 | -0.068 | 0.037 | 0.039 | -0.032 | -0.05 | -0.051 | 0.613 (active) | -0.074 | -0.089 | 0.026 | 0.059 | 0.034 | 0.074
11 | FAM177A1 isoform 2 (UniProt Q8N128) | 0.092 | -0.021 | -0.011 | 0.045 | -0.094 | -0.054 | 0.001 | -0.042 | -0.029 | -0.065 | -0.072 | -0.145 | -0.041 | -0.02 | 0.013 | -0.291 (active) | 0.031 | -0.029 | -0.018 | 0
12 | DPH5 isoform 5 (UniProt Q9H2P9) | -0.007 | -0.017 | -0.064 | -0.022 | 0.07 | 0 | -0.061 | 0 | 0.025 | 0.004 | -0.01 | -0.024 | -0.002 | -0.049 | -0.037 | -0.071 | 0.017 | 0.046 | 0.043 | -0.006
13 | CWC27 (UniProt Q6UX04) | 0.01 | -0.093 | 0.011 | 0.012 | 0.022 | -0.139 | -0.001 | -0.064 | 0.068 | -0.04 | 0.047 | -0.017 | -0.068 | 0.014 | -0.043 | 0.061 | 0.021 | -0.046 | -0.004 | -0.036
14 | DBT (UniProt P11182) | -0.012 | 0.025 | 0.009 | -0.072 | 0.048 | 0.071 | 0.089 | -0.03 | 0.046 | -0.013 | 0.009 | 0.012 | 0.007 | 0.015 | 0.003 | -0.006 | -0.021 | 0.039 | 0.004 | 0.052
15 | DNAJC7 (UniProt Q99615) | 0.001 | -0.05 | -0.069 | 0.002 | 0.034 | -0.072 | -0.016 | 0.056 | 0.045 | -0.003 | 0.037 | -0.025 | 0.07 | -0.043 | -0.044 | -0.031 | 0.068 | -0.031 | 0 | 0.014
16 | DNAJB12 (UniProt Q9NXW2) | 0.022 | 0.068 | -0.006 | -0.006 | 0.024 | -0.03 | 0.079 | -0.011 | -0.018 | -0.021 | 0.023 | -0.024 | -0.06 | -0.006 | -0.081 | 0.023 | 0.029 | 0.006 | -0.033 | -0.051
